# Most compounds without a hit are left out; they make up all but 0.92% or so of the library.
# APEX1 inh: qHTS Assay for Inhibitors of the Human Apurinic/apyrimidinic Endonuclease 1 (APE1); DNA repair nuclease/redox regulator APEX1 (Homo sapiens), P27695; recombinant APE1, TAMRA/BHQ-2 abasic DNA cleavage fluorescence; Potency, µM (series often up to 65.8 µM), without a hit: at the top dose activity change, negative = inhibition, usual class: inhibitors; 0.35% of 350,000 active; AID 2517, 2012;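 also: plate controls were vehicle for no effect and reference inhibitor for full effect; nearly all actives have a fitted effect of over 55% in size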
#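 Quantitative HTS: incision of a TAMRA/BHQ-2 double-stranded substrate bearing a tetrahydrofuran abasic site by 0.75 nM APE1 raises fluorescence. Substrate 50 nM final, added after 15 min compound preincubation at room temperature; progress as third-minus-first kinetic read difference.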
# BLM helicase inh: qHTS Assay for Inhibitors of Bloom's syndrome helicase (BLM) | recombinant BLM DNA unwinding, fluorescence dequenching | Potency, µM (series often up to 56.1 µM), for the others: at the highest dose activity change, negative = inhibition, hits mostly inhibitors | AID 2528, 2010 | 0.2% of 350,000 active;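 also: plate controls were vehicle for no effect and no enzyme for full effect; nearly all actives have a fitted effect of over 35% in size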
# FEN1 inhibitor: qHTS Assay for the Inhibitors of Human Flap endonuclease 1 (FEN1); P39748; Recombinant FEN1 flap cleavage, fluorescence, 15 min; Potency, µM (highest dose often 114 µM), inactives show at the highest dose activity change, negative = inhibition, most hits filed as inhibitors; 0.35% of 390,000 active; also: nearly all actives have a fitted effect of over 65% in size
#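 With each library titrated from low to high concentration, compounds met 10 nM FEN1 for 15 min at room temperature before 50 nM substrate was added; readings at 0 and 15 min fed four-parameter Hill curve fits.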
# RECQ1 inh: qHTS Assay for Inhibitors of RecQ-Like Dna Helicase 1 (RECQ1); ATP-dependent DNA helicase Q1 (Homo sapiens), P46063; RECQ1 DNA unwinding, red fluorescence kinetic read; Potency, µM (highest dose often 57.3 µM), for inactives: top-dose activity, negative = inhibition, most hits filed as inhibitors; 0.54% of 240,000 active; AID 2549, 2010;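 also: plate controls were vehicle for no effect and no enzyme for full effect; nearly all actives have a fitted effect of over 30% in size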
# Target sequence (P46063 whole entry, looked up): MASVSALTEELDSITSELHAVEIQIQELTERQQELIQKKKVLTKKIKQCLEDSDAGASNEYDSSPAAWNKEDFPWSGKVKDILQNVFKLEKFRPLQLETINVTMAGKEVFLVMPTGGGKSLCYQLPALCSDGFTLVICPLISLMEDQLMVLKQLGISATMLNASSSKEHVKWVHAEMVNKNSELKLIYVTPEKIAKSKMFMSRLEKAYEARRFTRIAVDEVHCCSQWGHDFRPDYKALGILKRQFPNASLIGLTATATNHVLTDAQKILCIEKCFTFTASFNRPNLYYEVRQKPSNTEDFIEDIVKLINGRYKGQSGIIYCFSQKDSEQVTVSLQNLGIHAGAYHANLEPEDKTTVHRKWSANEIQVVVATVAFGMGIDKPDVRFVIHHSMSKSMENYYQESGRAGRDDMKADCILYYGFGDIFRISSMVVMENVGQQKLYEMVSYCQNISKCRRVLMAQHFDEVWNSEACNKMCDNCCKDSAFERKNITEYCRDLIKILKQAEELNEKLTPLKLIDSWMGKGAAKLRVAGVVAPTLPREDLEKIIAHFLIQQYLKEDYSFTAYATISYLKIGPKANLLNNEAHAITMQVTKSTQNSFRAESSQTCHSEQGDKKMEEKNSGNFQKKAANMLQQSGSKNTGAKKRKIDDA
#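 50 nM RECQ1T1 preincubated 15 min with compound in Tris pH 8.0 buffer with MgCl2, DTT, Tween-20 and 2.5 ug/ml poly(dI-dC); started with 200 nM TAMRA/BHQ-2 forked duplex and 2 mM ATP. Unwinding read as fluorescence (525/598 nm), two reads 2 h apart.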
# TDP1 inh: qHTS Assay for Inhibitors of Tyrosyl-DNA Phosphodiesterase (TDP1). recombinant TDP1, AlphaScreen DNA substrate cleavage. Potency, µM (doses to about 130 µM), for inactives: top-dose activity change, negative = inhibition, most hits filed as inhibitors. 0.28% of 350,000 active. Tyrosyl-DNA phosphodiesterase 1 (Homo sapiens), Q9NUW8; also: nearly all actives have a fitted effect of over 40% in size
#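 E. coli-derived human Tdp1, 1 nM final. Cpd preinc 15 min RT; substrate 15 nM final, 5 min RT; AS bead mix 10 ug/ml final, 10 min RT. Signal loss = tyrosine-FITC cleavage. No-enzyme wells = max signal.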
# Active calls of the source: *; i = inactive; ? = inconclusive; . = no result given; ! = a repeat was not active; [ ] = another dose, or the depositor's remark. Calls follow the shape of the dose curve; as a rule, active = well fitted curve in the direction sought with a large enough effect; inconclusive = small, poorly fitted or top-dose-only effect, or another doubt; inactive = no such curve, though single readings can be large; an effect the other way counts as inactive or inconclusive. Unless noted, % is scaled to controls: 0 for no effect and ±100 for the full control effect; potency is read from the fitted curve at half-maximal effect.
SMILES,APEX1 inh,BLM helicase inh,FEN1 inhibitor,RECQ1 inh,TDP1 inh
COCCCNc1cc(C)nc2ccccc12,17%,-9%,-3%,-13%,-4%
Cc1cc(-c2ccc(N=Nc3ccc4c(S(=O)(=O)O)cc(S(=O)(=O)O)c(N)c4c3O)c(C)c2)ccc1N=Nc1ccc2c(S(=O)(=O)O)cc(S(=O)(=O)O)c(N)c2c1O,2.5µM*,11µM*!,.,8.9µM*,24%[56.1 µM]
Cn1c(/C=C/c2ccccc2[N+](=O)[O-])nc2ccccc2c1=O,15%,-4%,16%,.,5µM*
COc1ccccc1-c1nc(NC2CC2)c2ccccc2n1,-6%,51%,.,2%,.
C=CC[n+]1c(/C=C2\C=Cc3cc(C)ccc3N2CC)ccc2ccccc21,-2%,-4%,40µM*,-22%,6%
O=C(c1ccc(-n2cccn2)cc1)N1CCc2c([nH]c3ccccc23)C1c1ccccn1 (configuration not stated),0%,13µM*,0%,6%,3%
COC(=O)CSc1nc2c(c(-c3ccco3)c1C#N)CCCC2,-8%,-28%,3%,35µM*,.
O=C(c1coc(=O)c(Br)c1)N1CCOCC1,13µM*,1%,-11%,-9%,22µM*
CCCCN(C)CCCNC(=O)c1ccc2nc(N3CCCCC3)sc2c1,.,4%,4%,.,-1%
COC(=O)[C@H](CC(C)C)NC(=O)c1ccc(NC[C@@H](N)CS)cc1-c1cccc2ccccc12,0%,-5%,.,-16%,28%
O=C(/C=C/c1ccc(O)c(O)c1)OC(Cc1ccc(O)c(O)c1)C(=O)O (configuration not stated),1.3µM*!,-2%,?,13µM*!,.
O=C(CCS(=O)(=O)c1cccs1)Nc1ccc(C(=O)Nc2ccccc2F)cc1,.,-10%,8%,.,-4%
CC(=O)NC1C(=O)N=C(SCC(=O)NCc2ccccc2)NC1=O (configuration not stated),9%,6%,-2%,0%,25µM*
CCCCCCCCCC[n+]1ccc(/C=C/c2c[nH]c3ccccc23)c2ccccc21,.,.,45µM*,.,.
C=C(C)C(=O)Nc1cccc(C2=NOC3(C2)C[C@@H](C(N)=O)N(C(=O)/C=C/C=C/C)C3)c1 (some centres not stated),?,-12%,?,?,35µM*
O=C(COc1ccc(Cl)cc1Cl)NC(=S)Nc1ccccc1C(=O)O,11%,2%,.,9%,4%
CCc1ccc(-c2nc3c(=O)n(C)c(=O)nc-3n(CC)n2)cc1,.,.,3%,.,2%
Cn1c2cc(Br)sc2c2cnn(Cc3c(F)cccc3F)c(=O)c21,42%,.,.,.,.
Cc1cccc(NC(=O)c2cc3c(=O)n4ccccc4nc3s2)c1,14%[12.4 µM],?,?,.,79µM*
COc1cc2ccc(=O)oc2c(O)c1O,?,-3%,8.9µM*,-4%,-2%
CC(C)=CC[C@@H](O)C1=CC(=O)c2c(O)ccc(O)c2C1=O,7.1µM*,.,.,10µM*,21%
CN(C)c1ncc2nc(CCc3ccccc3)c(=O)n(Cc3cccs3)c2n1,0%,-5%,.,i,.
COc1ccc(NC(=O)CN(C)C(=O)c2cccc(-n3cccc3)c2)cc1,2.4µM*,.,-12%,.,2.5µM*
O=C(O)CN1C(=O)/C(=C\c2ccc(OC(=O)c3ccco3)cc2)SC1=S,6%[12.4 µM],1%,-5%,.,-14%
O=c1ccc(=O)n(-c2ccccc2)[nH]1,1%,0%,6%,-1%,6%
O=C(COc1ccc(Cl)cc1Cl)Nc1ccc(C(=O)Nc2ccccc2C(=O)O)cc1,-5%,?,-18%,.,50µM*
CCC1=C[C@@H]2CN(C1)Cc1c([nH]c3ccccc13)[C@@](C(=O)OC)(c1cc3c(cc1OC)N(C)[C@H]1[C@@](O)(C(=O)OC)[C@H](OC(C)=O)[C@]4(CC)C=CCN5CC[C@]31[C@@H]54)C2,11%,-8%,-26%,-21%,15%
